TDP1 inh = blocks human tyrosyl-DNA phosphodiesterase 1. recombinant TDP1, AlphaScreen DNA substrate cleavage. Potency, µM (titrated, usually from 130 µM), for inactives: at the highest dose activity change, negative = inhibition, usual class: inhibitors. 350,000 compounds, 0.28% hits; also: % is scaled to controls: 0 for no effect and ±100 for the full control effect; nearly all actives have a fitted effect of over 40% in size
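Compounds were preincubated with Tdp1 (1 nM final) for 15 min at room temperature before substrate (15 nM final) started a 5 min reaction; beads (10 ug/ml final) were then added for 10 min before AlphaScreen detection.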
ClpP mod = qHTS Assay for Activators of ClpP; purified B. subtilis ClpP, FRET peptide cleavage, 20 min; Potency, µM (series often up to 57.5 µM), inactives show at the top dose activity change, negative = active; 340,000 compounds, 1.9% hits; active = well fitted falling curve with a large enough effect; inconclusive = small, poorly fitted or top-dose-only effect; inactive = no such curve, though single readings can be large or run the other way; also: the source files actives as falling curves though it sought activators and does not explain the sign; nearly all actives have a fitted effect of over 65% in size
Target sequence (P80244 whole entry, looked up): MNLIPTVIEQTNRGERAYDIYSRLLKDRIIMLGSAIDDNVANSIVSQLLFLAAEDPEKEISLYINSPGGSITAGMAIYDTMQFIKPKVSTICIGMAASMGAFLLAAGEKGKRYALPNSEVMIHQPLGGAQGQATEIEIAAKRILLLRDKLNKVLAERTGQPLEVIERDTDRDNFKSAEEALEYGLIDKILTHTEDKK
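Buffer: 100 mM Tris/HCl pH8, 100 mM KCl, 0.05% low protease BSA, 2.5% glycerol, 0.01% Tween-20. ClpP 10 microg/mL final; 20 min RT; delta FRET normalized to ADEP and DMSO controls.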
DT40 TDP1 CPT = DT40-hTDP1 cell growth loss with CPT; chicken DT40 Tdp1-/-;hTDP1 cells + 20 nM CPT, ATP luminescence, 48 h; Potency, µM (highest dose often 46.2 µM), without a hit: at the highest dose activity change, negative = growth inhibition, actives largely listed as inhibitors; 420,000 compounds, 12% hits; AID 686979; also: % is scaled to controls: 0 for no effect and ±100 for the full control effect; nearly all actives have a fitted effect of over 55% in size
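Chicken DT40 Tdp1-/- cells complemented with human TDP1, 400 cells/well, exposed to compounds plus 20 nM camptothecin for at least 48 h at 37 C; viability read as ATP content by CellTiter-Glo luminescence.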
TDP1 cell noCPT = qHTS for Inhibitors of human tyrosyl-DNA phosphodiesterase 1 (TDP1): qHTS in cells in absence of CPT. DT40 Tdp1-/- hTDP1 cells, no CPT, ATP luminescence, 48 h. Potency, µM (top dose mostly 46.2 µM), without a hit: at the top dose activity change, negative = growth inhibition, hits mostly inhibitors. 420,000 compounds, 15% hits; also: % is scaled to controls: 0 for no effect and ±100 for the full control effect; nearly all actives have a fitted effect of over 55% in size
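Compound effects on proliferation are scored in DT40 Tdp1-/-;hTDP1 cells in the absence of CPT. ATP levels (CellTiter-Glo luminescence) are recorded after a ≥48 hr, 37 °C incubation.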
Starred values were filed as active, the others as inactive; ? = inconclusive; / = no result shown; [ ] = remark or other dose. Rows were chosen to be rich in hits. Some 17% of all compounds tested hit in one or more screens of this group. Unless noted, calls follow the shape of the dose curve; as a rule, active = well fitted curve in the direction sought with a large enough effect; inconclusive = small, poorly fitted or top-dose-only effect, or another doubt; inactive = no such curve, though single readings can be large; an effect the other way counts as inactive or inconclusive. Potency is read from the fitted curve at half-maximal effect.

SMILES	TDP1 inh	ClpP mod	DT40 TDP1 CPT	TDP1 cell noCPT
Cc1cccc(S(=O)Cc2ccc(C(=O)N3CCOCC3)o2)c1 (stereo unspecified)	5%	0%	-9%	24%
CCOc1cc(/C=C(\C#N)C(=O)Nc2cccc(C(=O)O)c2)ccc1OCc1ccc(Br)cc1	14µM*	/	?	29µM*
CCc1ccccc1NS(=O)(=O)c1ccc2c(c1)CCCN2C(=O)C1CCC1	-1%	0%	?	21µM*
COc1ccc2[nH]c3c(c2c1)CCN1C(=O)C(CC(=O)NCc2ccc(OC)c(OC)c2)C[C@H](C(=O)N2CCOCC2)[C@@]31CCC1CCCC1 (stereo partly specified)	0%[56.1 µM]	3%	?	?
O=c1c2cc3c(nc2ncn1Cc1ccc(Cl)cc1)CCCC3	3%	-8%	?	?
Cc1cccc(CN2CCN(C(=O)c3cccc4ccccc34)CC2)c1	/	32µM*	16µM*	?
CCCCCC1=C(C(=O)OC)C(C(=O)OCC)N(S(=O)(=O)C(F)(F)F)c2ccccc21 (stereo unspecified)	-8%[56.1 µM]	-21%	?	21µM*
Nc1c(-c2ccc(F)cc2)nc2ncccn12	/	-4%	13%	-3%
COc1ccc(C(C)=O)cc1CSc1nc2ccccc2c(=O)n1-c1cccc(C)c1	5%	-5%	18µM*	18µM*
Cc1c(NC(=O)c2cc(-c3cccc(O)c3)on2)c(=O)n(-c2ccccc2)n1C	-3%	-1%	-24%	-13%
CN(C(=O)CSc1nc2ccccc2n1CC(=O)N(C)C1CCCCC1)c1ccccc1	6%	1%	?	18µM*
Cc1ccc(Nc2c(-c3cccc(Cl)c3)nc3cccc(C)n23)cc1	2%[12.3 µM]	4%	?	16µM*
Cc1cc(C)c(C(=O)c2ccc(C(=O)N(C(C)C)C(C)C)cc2)c(C)c1	-8%	0%	16µM*	18µM*
Cc1ccsc1CCN1C(=O)N(c2ccc(F)cc2)C(=O)C1CC(=O)Nc1ccccc1 (stereo unspecified)	-4%	0%	?	23µM*
O=C(NCCc1csc(-c2ccccc2)n1)c1ccc(Br)o1	7%	-2%	?	21µM*
Cc1ccc(CONC(=O)c2ccc(OC(F)F)cc2)cc1	5%	-1%	-18%	3%
CCOC(=O)N1CCC(N2C(=O)c3ccccc3C2Nc2ccc(C)cc2)CC1 (stereo unspecified)	4%	-1%	?	?
O=C(C1CCCN(S(=O)(=O)c2cccc3nsnc23)C1)N1CC=C(c2ccccc2)CC1 (stereo unspecified)	3%	-2%	13µM*	10µM*
CCN(CC)c1ccc2nc3ccccc3[n+](CC)c2c1	12%	/	5.2µM*	1.8µM*
CC(Cc1cccs1)NC(=O)Nc1ccc(Cl)c(Cl)c1 (stereo unspecified)	0%	0%	23µM*	23µM*
CCOC(=O)c1ccccc1NC(=O)N1CCCn2nc(C)cc21	5%	-10%	?	?
Cc1ccc(S(=O)(=O)N2CCN(c3nc(-c4cnccn4)nc4ccccc34)CC2)cc1	1%	-3%	?	18µM*
O=C(Nc1cnn(Cc2c(Cl)cccc2Cl)c1)c1ccc([N+](=O)[O-])cc1	2%	7%	?	16µM*
O=C(/C=C/c1ccc([N+](=O)[O-])s1)N1CCN(c2ccccc2)CC1	1%	-2%	?	16µM*
COc1ccc(NC(=O)c2cccc(S(=O)(=O)N(C)c3ccccc3)c2)cn1	-1%	-1%	16µM*	16µM*
SMILES	TDP1 inh	ClpP mod	DT40 TDP1 CPT	TDP1 cell noCPT
COc1cc(-c2nnn(Cc3ccccc3C)n2)cc(OC)c1OC	/	0%	?	21µM*
Cc1cc(-c2ccccc2)nc(N/N=C/c2ccc(N(C)C)cc2)n1	/	1%	?	15µM*
CCc1ccc(C(=O)COC(=O)C(NC(=O)C2CCC(C)CC2)C(C)C)cc1 (stereo unspecified)	/	-3%	-19%	?
Cc1cc(N2CCCC2=O)ccc1S(=O)(=O)N1CCOCC1	0%	/	2%	?
COc1ccc(NC(=O)C2(C)Cc3c(-c4cccc(C(N)=O)c4)ccnc3O2)cn1 (stereo unspecified)	/	-3%	3.7µM*	2.3µM*
Cc1ccc(CNC(=O)CC(C)S(=O)(=O)c2cc3c(cc2C)NC(=O)CO3)cc1 (stereo unspecified)	9%	2%	-2%	-4%
COc1ccc(NS(=O)(=O)c2ccc(/C=C/C(=O)O)cc2)cc1S(=O)(=O)N1CCOCC1	3%	/	9%	9%
C[C@H](NC(=O)c1nc[nH]c1C(=O)NC(c1ccccc1)c1ccccc1)C(=O)OCc1ccccc1	8%	?	23µM*	23µM*
c1ccc(N2CCOCC2)c(Nc2nc3ccccc3n3cnnc23)c1	3%	-9%	21µM*	16µM*
COc1ccc(O[C@H]2C=C[C@@H](c3ccccc3)O[C@H]2COC(=O)CC/C(C)=N\OC[C@@H](O)COCc2ccco2)cc1	12%[21 µM]	/	/	/
Cc1ccsc1CNc1ncnc2ccc(-c3ccc4c(c3)OCO4)cc12	3%	/	/	/
CC1CC(Nc2ccccc2)c2ccccc2N1C(=O)c1cccnc1 (stereo unspecified)	5%	-4%	9.2µM*	4.6µM*
Cc1cc(C(=O)NNC(=O)c2c(-c3c(Cl)cccc3Cl)noc2C)no1	4%	3%	-7%	-2%
CC(=O)Oc1ccccc1Cn1c(C)c(C(=O)NCc2ccccc2C(F)(F)F)sc1=O	/	0%	?	?
N=C1C(c2nc3ccccc3s2)=C(O)CN1c1ccccc1	-2%	/	5%	?
CCOC(=O)Cn1c(=O)oc2cc(S(=O)(=O)N(C)c3ccc(OC)cc3)ccc21	4%	/	-20%	-1%
CN[C@H]1C[C@H]2c3[nH]c4ccc(-c5ccc(OC)cc5)cc4c3CCN2C(=O)[C@H]1[C@H](C)O	/	4%	2.6µM*	3.3µM*
CCOC(=O)N/N=C/c1cn(CCCOc2ccccc2)c2ccccc12	3%	28µM*	?	?
COc1ccc(OC)c2[nH]c(=O)c(CCNC(C)=O)cc12	2%	-3%	-4%	-3%
COc1ccc(C(=O)/C=C/Sc2nc3ccccc3o2)cc1	4%	/	2.6µM*	2.3µM*
O=[N+]([O-])c1ccc(/C=N/Nc2nc(N3CCCCC3)nc(N3CCCCC3)n2)cc1	5%	1%	?	16µM*
CCOC(=O)/C=c1\s/c(=C\c2ccc3cc(OC)ccc3c2)c(=O)n1CC(=O)NCC1CCCO1 (stereo unspecified)	-2%	?	9.2µM*	6.5µM*
CCCCCCN(C(=O)CCCCCN1C(=O)NC(c2ccc(-c3ccccc3)cc2)C(C(=O)OCc2ccccc2)=C1C)C(C(=O)NCCCC)c1cccc(C(=O)OC)c1 (stereo unspecified)	5%	/	/	/
COC(=O)[C@@]1(Cc2ccc(OC)cc2)[C@H]2c3cc(C(=O)N(C)C)n(CCc4ccccn4)c3C[C@H]2CN1C(=O)c1ccccc1	15%	/	/	/
COc1cc(CN2CCC3(CCC(CNC(=O)c4ccco4)O3)CC2)cc(OC)c1 (stereo unspecified)	/	/	-1%	-22%

Screening results: PubChem, National Center for Advancing Translational Sciences (NCATS)
